According to PubChem BioAssay (NCATS):
Where “and” joins values, the source holds several entries; their conditions need not be identical. Equal values may be shown once. Results filed as inconclusive are left out. Calls of active or inactive are those of the source. The call rests on the fitted dose curve; in most records, active means well fitted curve in the direction sought with a large enough effect; inconclusive means small, poorly fitted or top-dose-only effect, or another doubt; inactive means no such curve, though single readings can be large; an effect the other way counts as inactive or inconclusive.

Columns and labels:
[1] = target: Cellular tumor antigen p53 (Homo sapiens) (UniProt P04637); test: Primary qHTS for small molecule compounds that upregulate eGFP-tagged delta133p53alpha (in N-terminal) cells. (AID 2060322); details: NCI-H358 eGFP-delta133p53alpha fluorescence, 24 h; activation: active compounds read high; further: nearly all actives have a fitted effect of over 75% in size; further: potency means the concentration at half of the fitted maximal effect;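 on activation: series mostly up to about 56 µM; 0% = DMSO vehicle and 100% = reference activator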
Sequence of Cellular tumor antigen p53 (Homo sapiens) (P04637 whole entry, looked up): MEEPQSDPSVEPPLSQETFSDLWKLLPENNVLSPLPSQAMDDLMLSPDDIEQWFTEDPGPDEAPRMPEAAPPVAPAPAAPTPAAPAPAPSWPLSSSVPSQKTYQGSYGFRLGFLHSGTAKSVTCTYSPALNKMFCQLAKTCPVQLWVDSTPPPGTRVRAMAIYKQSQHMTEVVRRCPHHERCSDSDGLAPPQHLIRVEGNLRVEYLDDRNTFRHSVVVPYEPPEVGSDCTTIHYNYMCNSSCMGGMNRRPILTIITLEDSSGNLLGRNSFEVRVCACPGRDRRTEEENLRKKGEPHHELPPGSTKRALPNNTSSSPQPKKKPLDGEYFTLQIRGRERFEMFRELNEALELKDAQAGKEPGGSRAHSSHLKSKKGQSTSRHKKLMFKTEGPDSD
Summary of the method: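 NCI-H358 cells pre-induced 24 h with 10 ng/ml doxycycline to express N-terminal eGFP-delta133p53alpha, then dosed 24 h at 37C without doxycycline; fixed, Hoechst-stained, GFP intensity by laser scanning cytometry, normalized to DMSO (0%) and 57.5 uM 5-azacytidine (100%).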

[2] = target: Aldehyde dehydrogenase, mitochondrial (Homo sapiens) (UniProt P05091); test: qHTS for Inhibitors of the Aldehyde Dehydrogenase Family (ALDH2) Primary screen (AID 2061308);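 further: plate controls were vehicle for no effect and reference inhibitor for full effect; nearly all actives have a fitted effect of over 55% in size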
[3] = target: Retinaldehyde dehydrogenase 3 (Homo sapiens) (UniProt P47895); test: qHTS for Inhibitors of the Aldehyde Dehydrogenase Family (ALDH1A3) Primary screen (AID 2061315);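 further: plate controls were DMSO vehicle for no effect and reference inhibitor for full effect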
[4] = BET inhibitor-based combinations targeting novel dependencies in MECOM-rearranged (r) AML: SET-2 cell line (AID 2202231); details: SET-2 AML cells viability, CellTiter-Glo luminescence, 48 h; viability: active compounds read low, concentration not given here; further: nearly all actives have a fitted effect of over 35% in size; further: potency means the concentration at half of the fitted maximal effect;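 on viability: plate controls were DMSO treated cells for no effect and wells without cells for full effect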
Summary of the method: (§1)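 Each compound was tested at eleven concentrations on cells seeded at 500/well. After two days' incubation, ATP-based luminescence reported viability; responses relative to DMSO and blank wells yielded AUC and cell-line-centred Z-AUC.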

[5] = BET inhibitor-based combinations targeting novel dependencies in MECOM-rearranged (r) AML: OCI-AML3 cell line (AID 2202232); details: Potency: OCI-AML3 viability; further: nearly all actives have a fitted effect of over 35% in size; further: potency means the concentration at half of the fitted maximal effect
Summary of the method: as §1

[6] = BET inhibitor-based combinations targeting novel dependencies in MECOM-rearranged (r) AML: MV-4-11 cell line (AID 2202233); further: nearly all actives have a fitted effect of over 45% in size; further: potency means the concentration at half of the fitted maximal effect
Summary of the method: (§2)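 First, 500 cells per well were seeded; next, drugs were pinned as 11-point doses; then plates sat 48 hr in the incubator; finally CellTiter-Glo was added and luminescence read, with AUC and Z-AUC computed.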

[7] = BET inhibitor-based combinations targeting novel dependencies in MECOM-rearranged (r) AML: HNT-34 cell line (AID 2202234); further: nearly all actives have a fitted effect of over 35% in size; further: potency means the concentration at half of the fitted maximal effect
Summary of the method: as §2

[8] = BET inhibitor-based combinations targeting novel dependencies in MECOM-rearranged (r) AML: AML-191 cell line (AID 2202236; further: nearly all actives have a fitted effect of over 35% in size; further: potency means the concentration at half of the fitted maximal effect)
Summary of the method: as §1

[9] = BET inhibitor-based combinations targeting novel dependencies in MECOM-rearranged (r) AML: AML-194 cell line (AID 2202237; further: nearly all actives have a fitted effect of over 40% in size; further: potency means the concentration at half of the fitted maximal effect)
Summary of the method: as §1

[10] = BET inhibitor-based combinations targeting novel dependencies in MECOM-rearranged (r) AML: UCSD-AML1 cell line (AID 2202235); further: nearly all actives have a fitted effect of over 40% in size; further: potency means the concentration at half of the fitted maximal effect
Summary of the method: as §2

Cc1cccc(Nc2nc(N[C@@H]3CCCC[C@H]3N)ncc2C(N)=O)c1
active: Potency [4] 29500 nM | Potency [5] 16600 nM | Potency [6] 2630 nM | Potency [7] 18600 nM | Potency [8] 18600 nM | Potency [9] 16600 nM
inactive: activation [1] 14.8% | Potency [2] | Potency [3]

N#CCNC(=O)c1ccc(-c2ccnc(Nc3ccc(N4CCOCC4)cc3)n2)cc1
active: Potency [1] 8490 nM | Potency [4] 4170 nM | Potency [5] 16600 nM | Potency [6] 833 nM | Potency [7] 2950 nM | Potency [10] 1480 nM | Potency [8] 4680 nM | Potency [9] 5250 nM
inactive: Potency [2] | Potency [3]

c1cc(N[C@@H]2CCNC2)nc(-c2cnc3ccc(-c4cn[nH]c4)cn23)c1
active: Potency [1] 34300 nM | Potency [5] 8330 nM | Potency [6] 13.2 nM | Potency [7] 4170 nM | Potency [8] 16600 nM | Potency [9] 18600 nM
inactive: Potency [2] | Potency [3] | viability [4] 88.2%

Cc1[nH]c2ccc(F)cc2c1-c1nc2c3cccnc3c3ncccc3c2[nH]1
active: Potency [4] 2700 nM | Potency [5] 679 nM | Potency [6] 605 nM | Potency [7] 679 nM | Potency [8] 539 nM | Potency [9] 762 nM
inactive: activation [1] -1% | Potency [2] | Potency [3]

CC1(C)[C@@H](O)CC[C@]2(C)[C@H]3C(=O)C=C4[C@@H]5C[C@@](C)(C(=O)O)CC[C@]5(C)CC[C@@]4(C)[C@]3(C)CC[C@@H]12
inactive: activation [1] 29.7% | Potency [2] | Potency [3] | viability [4] 112% | Potency [5] | Potency [6] | Potency [7] | Potency [10] | Potency [8] | Potency [9]

CCNC(=O)Nc1ncc(-c2cc(-c3c(C)cc(OC)cc3C)nc(-c3cnccn3)n2)s1
inactive: activation [1] -5.36% | Potency [2] | Potency [3] | viability [4] 114% | Potency [5] | Potency [6] | Potency [7] | Potency [10] | Potency [8] | Potency [9]

CC(C)c1noc(N2CCC(COc3ccc(-c4ccc(S(C)(=O)=O)cc4)nc3)CC2)n1
inactive: activation [1] -0.134% and -12.9% | Potency [2] | Potency [3] | Potency [7] | Potency [10] | Potency [9]
active: Potency [4] 11800 nM | Potency [5] 4680 nM | Potency [6] 2350 nM

FC(F)(F)c1ccc(Nc2nc(-c3c(C(F)(F)F)nc4ccccn34)cs2)cc1
active: Potency [4] 833 nM | Potency [5] 417 nM | Potency [6] 417 nM | Potency [7] 332 nM | Potency [10] 332 nM | Potency [8] 296 nM | Potency [9] 332 nM
inactive: activation [1] -3.82% | Potency [2] | Potency [3]

Cc1ccc(-c2ccc3ncc4c(c3n2)n(C2CCN(C(=O)[C@H](C)O)CC2)c(=O)n4C)cn1
active: Potency [1] 12000 nM | Potency [4] 166 nM | Potency [5] 296 nM | Potency [6] 209 nM | Potency [7] 263 nM | Potency [10] 93.4 nM | Potency [8] 166 nM | Potency [9] 417 nM
inactive: Potency [2] | Potency [3]

O=C(NCC1CN(c2ccc(N3CCOCC3=O)cc2)C(=O)O1)c1ccc(Cl)s1 (stereo not given)
inactive: activation [1] -11.9% and 7.67% | Potency [2] | Potency [3] | viability [4] 94.7% | Potency [5] | Potency [6] | Potency [10] | Potency [9]
active: Potency [7] 23500 nM

COc1cc2c(Oc3ccc(NC(=O)C4(C(=O)Nc5ccc(F)cc5)CC4)cc3F)ccnc2cc1OCCCN1CCOCC1
active: Potency [1] 7570 nM | Potency [4] 23500 nM | Potency [5] 11800 nM | Potency [6] 7.4 nM | Potency [7] 833 nM | Potency [10] 833 nM | Potency [9] 590 nM
inactive: Potency [2] | Potency [3]

CNC(=O)c1ccc(Nc2ncc(C(F)(F)F)c(NCc3nccnc3N(C)S(C)(=O)=O)n2)cc1
active: Potency [1] 12000 nM | Potency [4] 3320 nM | Potency [5] 4680 nM | Potency [6] 296 nM | Potency [7] 1860 nM | Potency [10] 2630 nM | Potency [8] 2950 nM | Potency [9] 3720 nM
inactive: Potency [2] | Potency [3]

C[C@@H]1COCCN1c1cc(=O)n2c(n1)N(Cc1cncc(Cl)c1)[C@H](C(F)(F)F)CC2
inactive: activation [1] -34.6% | Potency [2] | Potency [3] | viability [4] 106% | Potency [5] | Potency [6] | Potency [7] | Potency [9]

Cc1cn(CCN2CCN(c3ccccc3-c3cc(C#N)cc(C(=O)NCCCN4CCCC4)c3)CC2)c2ccccc12
active: Potency [4] 23500 nM | Potency [5] 18600 nM | Potency [6] 20900 nM | Potency [7] 18600 nM | Potency [9] 18600 nM
inactive: activation [1] 15.8% | Potency [2] | Potency [3]
